Inconclusive results are not listed. Calls of active or inactive are those of the source. The calls were made as follows: active = hit-call score of the fitted dose curve at least 0.9, where 1 is the maximum; inconclusive = response in the unintended direction; inactive = score below 0.9.

One may read the AC50 as the concentration at which the activity in the assay is half-maximal.

The test concerns frog Estrogen Receptor (ER1), gene 398734. Description: ATG_frER1_EcoTox2: Attagene TRANS-FACTORIAL EcoTox-2 HepG2 Assay for frog Estrogen Receptor (ER1). The method, then: ATG_EcoTox2 is a cell-based, multiplexed assay created by modifying the existing Attagene TRANS-FACTORIAL system to include a panel of nuclear receptors from some or all the following species: human (Homo sapiens), african clawed frog (Xenopus laevis), rainbow trout (Oncorhynchus mykiss), japanese medaka (Oryzias latipes), and zebrafish (Danio rerio). The ECOTOX2-FACTORIAL format uses HepG2, a human liver cell line, with measurements taken at 24 hours after chemical dosing in a 24-well plate. ATG_frER1_EcoTox2 is one of 29 assay components calculated in the ATG_EcoTox2 assay. It is designed to make measurements of mRNA induction, a form of inducible reporter, as detected with fluorescence intensity signals by Reverse transcription polymerase chain reaction (RT-PCR) and Capillary electrophoresis technology.The assay endpoint ATG_frER1_EcoTox2 was analyzed in the positive analysis fitting direction relative to DMSO as the negative control and baseline of activity. Using a type of inducible reporter, measures of mRNA for gain-of-signal activity can be used to understand the reporter gene at the transcription factor-level as they relate to the gene ER. Furthermore, this assay endpoint can be referred to as a primary readout, because this assay has produced multiple assay endpoints where this one serves a reporter gene function. To generalize the intended target to other relatable targets, this assay endpoint is annotated to the nuclear receptor intended target family, where the subfamily is steroidal.
Human liver HepG2 cells are transiently transfected with multiple reporter transcription units (MRTUs) in 6-well plates using FuGene 6 reagent (Roche; 3 ml FuGene/1 mg DNA). The MRTU constructs are regulated by a cis-regulating element (promoter). Each RTU expresses a GAL4-UAS that regulates the transcription of a nearby target reporter gene sequence. A major difference between the CIS and TRANS system is that in CIS activities of endogenous TFs are measured, whereas the TRANS assay evaluates changes in activities of exogenous, chimeric NR-Gal4 proteins. […] At the end of 24 hour incubation, total RNA was isolated using TriZol reagent (Invitrogen). The isolated RNA is then reverse-transcribed using oligo(dT) primer and Mo-MLV reverse transcriptase (Invitrogen) with DNAse I (Ambion) treatment for 30 min. The one-tenth of the produced cDNA was amplified by PCR using Taq DNA polymerase (Invitrogen) and two reporter sequence-specific primers. The PCR products were fluorescently labeled by primer extension with 6-arboxyfluorescein (6-FAM) 5'-labeled reporter sequence-specific primer (2 min at 95 C, 20 s at 68 C and 10 min at 72 C) and these products were digested with 5U of HpaI (New England Biolabs) for 2h at 37 C. The fragments were purified using Qiaquick PCR columns (Qiagen), analyzed on an ABI 3130xL genetic analyzer (Applied Biosystems) with peak positions identified by using a set of X-rhodamine (ROX)-labeled MapMarker1000 molecular weight standards (BioVentures). The raw capillary electrophoresis data was processed using Attagraph software (Attagene).
For the compound `Cc1cccc(Nc2cc(Cl)nc(SCC(=O)O)n2)c1C`, the outcome was inactive.

Regarding `CC(C)(Oc1ccc(CCNC(=O)c2ccc(Cl)cc2)cc1)C(=O)O`, the result was inactive.

As for `CN(CCOc1ccc(CC2SC(=O)NC2=O)cc1)c1ccccn1` (stereo not given), the compound was called inactive.

As for `C=C(c1ccc(C(=O)O)cc1)c1cc2c(cc1C)C(C)(C)CCC2(C)C`, the call was inactive.

For `Cc1c(C)c2c(c(C)c1O)CCC(C)(COc1ccc(CC3SC(=O)NC3=O)cc1)O2` (stereo not given), the call was inactive.

On to `C[C@@H]1C[C@H]2[C@@H]3CCC4=CC(=O)C=C[C@]4(C)[C@@]3(F)[C@@H](O)C[C@]2(C)[C@@]1(O)C(=O)COP(=O)(O)O`, for which the result was inactive.

Consider `CC(c1cc2ccccc2s1)N(O)C(N)=O` (stereo not given), for which the compound was called inactive.

In the case of `CC(C)OC(=O)C(C)(C)Oc1ccc(C(=O)c2ccc(Cl)cc2)cc1`, the compound was classed as inactive.

With `C[C@]12C=CC(=O)C=C1CC[C@@H]1[C@@H]2C(=O)C[C@@]2(C)[C@H]1CC[C@]2(O)C(=O)CO`, the half-maximal activity concentration (AC50) was 50 µM (active).

For `Cc1ccc(C)c(OCCCC(C)(C)C(=O)O)c1`, the compound was called inactive.

Values taken from PubChem BioAssay AID2284369 (EPA ToxCast).
